Bioassay records deposited in PubChem by National Center for Advancing Translational Sciences (NCATS).
Compounds with a hit are over-represented: about 3.3% of the library has one in this group of screens.
NPSR antag: blocks cAMP signaling of the human neuropeptide S receptor. CHO-NPSR cells, cAMP TR-FRET, antagonist mode. Q6W5P4. AID 1461. 220,000 tested, 1% active. Potency, µM (highest dose often 38.3 µM), without a hit: top-dose activity change, negative = inhibition, hits mostly inhibitors; note: nearly all actives have a fitted effect of over 50% in size
Target sequence (Q6W5P4 whole entry, looked up): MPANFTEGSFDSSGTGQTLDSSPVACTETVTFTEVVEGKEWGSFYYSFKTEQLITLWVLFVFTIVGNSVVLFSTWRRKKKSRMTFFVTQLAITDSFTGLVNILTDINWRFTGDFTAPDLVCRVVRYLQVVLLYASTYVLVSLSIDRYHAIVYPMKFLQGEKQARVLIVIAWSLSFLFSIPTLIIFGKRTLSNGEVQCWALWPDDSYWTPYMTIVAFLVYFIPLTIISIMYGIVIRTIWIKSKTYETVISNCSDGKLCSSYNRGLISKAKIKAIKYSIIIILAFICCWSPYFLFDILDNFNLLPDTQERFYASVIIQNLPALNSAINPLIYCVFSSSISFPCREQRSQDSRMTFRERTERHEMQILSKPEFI
Tau fibril ThT: blocks human tau fibril formation measured by thioflavin T | recombinant tau K18 P301L, heparin-induced fibrillization, ThT fluorescence | 270,000 tested, 2.1% active | Potency, µM (highest dose often 57.4 µM), for inactives: top-dose activity, negative = inhibition, usual class: inhibitors | AID 1460; note: nearly all actives have a fitted effect of over 55% in size
Target sequence (P10636 561-689 P618L limits assumed): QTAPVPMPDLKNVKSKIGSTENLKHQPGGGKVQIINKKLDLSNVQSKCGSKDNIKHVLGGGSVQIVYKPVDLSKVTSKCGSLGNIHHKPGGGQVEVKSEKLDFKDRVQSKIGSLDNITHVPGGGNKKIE
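Tau K18 P301L fragment (15 uM unlabeled plus 0.24 uM Alexa 594-labeled) in 100 mM sodium acetate pH 7 with compound, fibrillization induced by 20 uM heparin for 6 hr at 37 C. Thioflavin T (30 uM) added, fluorescence read after 1 hr (ex 450, em 510 nm).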
Tau fluor counter: counter-screen for tau fibril formation inhibitors; Potency, µM (series often up to 57.7 µM), for the others: at the highest dose activity change, negative = decrease; AID 1463; tau K18 P301L Alexa594 fluorescence, heparin fibrillization; 280,000 tested, 0.93% active; note: nearly all actives have a fitted effect of over 55% in size
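Human tau K18 P301L (15 uM unlabeled, 0.24 uM Alexa 594-labeled) in 100 mM sodium acetate pH 7 with 20 uM heparin, 6 hr at 37 C. ThT 30 uM added, 1 hr ambient; Alexa 594 FP and total fluorescence read at 555/632 nm.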
Tau FP inhib: tau fibrillization inhibition (FP). Potency, µM (top dose mostly 57.7 µM), for the others: top-dose activity, negative = inhibition, most hits filed as inhibitors. P10636. K18 P301L tau heparin fibrillization, Alexa594 FP, 6 h. 280,000 tested, 0.39% active. AID 1468; note: nearly all actives have a fitted effect of over 55% in size
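Recombinant K18 P301L […], labeled with Alexa 594 at 0.24 uM over 15 uM unlabeled; heparin inducer 20 uM final; 37 C, 6 hr; FP endpoint.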
Luc counter: counter-screen: inhibitors of Kinase-Glo firefly luciferase; Kinase-Glo luciferase, ATP luminescence, 8 min; Potency, µM (doses to about 38.3 µM), without a hit: top-dose activity change, negative = inhibition, most hits filed as inhibitors; 200,000 tested, 0.28% active; note: nearly all actives have a fitted effect of over 60% in size
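Luminescence was the read-out, taken after 8-minute incubation at ambient temperature. Luciferase turned over luciferin with 10 uM ATP in imidazole pH 7.2 buffer containing KCl, MgCl2, Tween 20 and BSA.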
An asterisk follows results filed as active; ? = inconclusive; nt = not tested or not shown; ! = not active in a repeat; [ ] = remark or other dose. Calls come from the whole dose curve; as a rule, active = well fitted curve in the direction sought with a large enough effect; inconclusive = small, poorly fitted or top-dose-only effect, or another doubt; inactive = no such curve, though single readings can be large; an effect the other way counts as inactive or inconclusive. % is set by controls: 0 for no effect and ±100 for the full control effect; potency is the fitted concentration of half-maximal effect.

SMILES	NPSR antag	Tau fibril ThT	Tau fluor counter	Tau FP inhib	Luc counter
Cc1cc(C)cc(NC(=O)NCc2noc3ccccc23)c1	nt	1.9%	-29.5%	?	nt
COc1ccccc1NC(=O)/C=C/c1ccc2c(c1)OCO2	-6.7%	?	-19.8%	-7.9%	-15.1%
C(=Nc1ccc(N2CCOCC2)cc1)c1c[nH]c2ccccc12	-4.1%	25.1µM*	?	-10.3%	nt
CCOCC(=O)Nc1cc(C(=O)Nc2cc(C)cc(C)c2)ccc1Cl	-3.8%	-13.2%	-7.7%	-7.1%	11.2µM*
O=C1C2C3C=CC(C3)C2C(=O)N1CNc1ccc(O)cc1 (stereo not drawn)	-18.9%[46.1 µM]	3.16µM*	?	8.91µM*	-1.1%
CN(C)c1ccc(N=C/C=C2/N(C)c3ccccc3C2(C)C)cc1	-47.1%	3.16µM*	?	?	-2.8%
CN(C)c1ccc(/C=C/c2cc[n+](C)cc2)cc1	?	3.98µM*	14.1µM*[fluorescent]	?	-14.5%
CCc1c(C)nc2cc(-c3ccc(OC)c(OC)c3)nn2c1NCC1CC1	12.6µM*	4.2%	0.9%	1.5%	1.0%
Cc1cccc(NC(=S)N/N=C/c2c[nH]c3ccccc23)c1	-22.3%	15.8µM*	8.91µM*[quencher]	?	-1.9%
COc1cc2c3c(c1)C1(C(=O)N3C(C)(C)C=C2C)C(C#N)=C(N)Oc2cc(C)oc(=O)c21 (stereo not drawn)	-15.5%[46.1 µM]	-11.1%	-12.8%	8.2%	-0.8%
O=C(c1ccc(F)cc1)N1CCN(CCc2ccncc2)CC1	nt	-6.6%	3.4%	4.4%	nt
Cc1ccc(Nc2c([N+](=O)[O-])ccc3c2=NC2(CCCCC2)N=3)cc1	?	15.8µM*	?	-11.5%	-19.5%
CCc1ccccc1Nc1ncnc2c1cnn2-c1ccc(Cl)cc1	nt	?	-26.9%	-11.6%	nt
Cc1ccc(C(=O)Nc2cccc([N+](=O)[O-])c2)cc1S(=O)(=O)Nc1ccc(C(=O)O)cc1	14.8%	-16.0%	-18.1%	-1.0%	10.0%
CC(C(=O)O)N1C(=O)/C(=C/C=C/c2ccco2)SC1=S (stereo not drawn)	-16.0%[46.1 µM]	8.91µM*	?	?	-3.4%
COc1cccc(C(=O)/C=C/c2ccc(N3CCCCC3)c([N+](=O)[O-])c2)c1	-46.5%	7.94µM*	?	-2.7%	-4.2%
COc1ccc(Cl)cc1NS(=O)(=O)c1ccc2[nH]c3c(c2c1)CCCC3	nt	0.7%	8.91µM*[quencher]	-0.2%	nt
O=C(C1=C[C@@H]2[C@H]3C(=O)N(c4ccccc4)C(=O)[C@H]3[C@@H](C(=O)c3ccc(Cl)cc3)N2C=C1)c1ccccc1	0.2%	14.1µM*	?	?	-3.7%
COc1ccccc1Nc1cc(C(=O)NCCCN(C)c2ccccc2)c2ccccc2n1	nt	-11.7%	?	10.2%	nt
COCCNC(=S)Nc1ccc2nc(N3CCCC3)cc(C)c2c1	9.6%	-11.2%	-4.3%	1.0%	5.2%
O=C(Cn1c(=O)n(-c2ccc(Cl)cc2)c(=O)c2c3c(sc21)CCC3)c1ccc(F)cc1	nt	2.2%	-5.9%	1.4%	nt
CCOCCn1ccc2c(OCC(=O)Nc3cc(C(F)(F)F)ccc3Cl)cccc2c1=O	nt	7.6%	3.1%	1.6%	nt
O=C(Nc1ccc2c(c1)OCCO2)c1cc2sccc2n1Cc1ccccc1	?	-13.2%	14.1µM*[quencher]	-6.4%	0.6%
S=C(NCCC(c1ccccc1)c1ccccc1)Nc1ccc(Cl)cc1	-30.0%[46.1 µM]	15.2%	8.91µM*[quencher]	14.1µM*	-3.6%
O=C(Cn1c(=O)n(Cc2ccc3c(c2)OCO3)c(=O)c2oc3ccccc3c21)Nc1ccccc1F	nt	15.3%	-8.5%	-16.7%	nt
SMILES	NPSR antag	Tau fibril ThT	Tau fluor counter	Tau FP inhib	Luc counter
CNc1ccc(Br)cc(C(=O)/C=C/c2ccc3c(c2)OCO3)c1=O	?	12.6µM*	?	?	-6.8%
CNC[C@H](O)c1ccc(O)c(O)c1	7.4%[46.1 µM]	14.1µM*!	?	12.6µM*!	-2.6%
COc1ccccc1C(=O)Nc1cccc(OCc2cc(=O)n3ccccc3n2)c1	nt	-17.8%	-12.9%	-9.8%	nt
Cc1cc(C2N=C(N)Nc3nc4ccccc4n32)c(C)n1-c1ccccc1Cl (stereo not drawn)	-7.7%[46.1 µM]	-2.4%	6.8%	-3.3%	-7.3%
CC1(C(=O)O)NCCc2cc(O)c(O)cc21 (stereo not drawn)	nt	20µM*	-15.6%	?	nt
COCCCNC(=O)CCn1c(=O)c2ccccc2n(CC(=O)Nc2c(C)cc(C)cc2C)c1=O	nt	5.6%	3.9%	2.9%	nt
COc1cc(NS(=O)(=O)c2ccc(Nc3nc(-c4cccc([N+](=O)[O-])c4)cs3)cc2)nc(OC)n1	-17.3%	17.8µM*	?	?	3.0%
CCCCCC(=O)Nc1nc(C)c(-c2csc(Nc3ccccc3OCC)n2)s1	-11.8%[46.1 µM]	?	?	10.3%	0.6%
CCc1ccc2nc(N(Cc3cccnc3)C(=O)c3cccs3)sc2c1	nt	-9.7%	-17.1%	-12.4%	nt
CNCc1ccccc1Sc1cc(O)ccc1O	-18.7%	17.8µM*	17.8µM*[quencher]	31.6µM*	-1.0%
N#C/C(=C\c1ccc(-c2ccccc2Cl)o1)C(=O)Nc1nc2ccccc2s1	18.5%	3.55µM*	-5.4%	13.3%	-1.6%
Cc1nc(N)sc1N=Nc1ccc(Br)cc1	-7.1%[46.1 µM]	3.98µM*	15.8µM*[quencher]	8.3%	-2.4%
Cc1[nH]n(C(N)=S)c(=O)c1N=Nc1ccc2ccccc2c1	-18.3%	2.82µM*	?	3.0%	0.6%
N#Cc1c(N)nc2c(c1-c1ccc(Br)s1)CCCC2	-18.9%	-4.9%	-5.6%	-8.0%	-2.5%
Cc1ccc(Cn2c(CNC(=O)c3ccccc3Br)nc3cccnc32)cc1	nt	-2.7%	-8.8%	5.6%	nt
N#C/C(=C(/O)c1ccc([N+](=O)[O-])o1)c1nc2ccccc2[nH]1	-55.7%	7.08µM*	?	5.4%	nt
O=S(=O)(c1ccc(NC(=S)NCCC(c2ccccc2)c2ccccc2)cc1)N1CCOCC1	-6.0%	10.1%	?	14.1µM*	-0.8%
CC1=C(C(=O)Nc2ccc(C)cc2C)C(c2sccc2C)n2ncnc2N1 (stereo not drawn)	nt	1.2%	-0.6%	0.7%	nt
CCN(CC)S(=O)(=O)c1ccc(N/N=C/c2ccccc2OCC(=O)O)c([N+](=O)[O-])c1	-14.0%	?	-14.6%	11.4%	0.0%
O=C(N/N=C/c1ccc(-c2ccc([N+](=O)[O-])cc2)o1)C(O)c1ccccc1 (stereo not drawn)	-4.5%	15.8µM*	?	6.4%	2.0%
C/C(=C1/C(=O)N(c2ccc([N+](=O)[O-])cc2)N=C1c1ccccc1)N(C)C	-9.8%[46.1 µM]	?	?	-3.3%	-6.1%
COc1ccccc1NC1=C(NC(C)=O)C(=O)c2ccccc2C1=O	-36.9%	20µM*	-29.0%	?	?
O=C(CSc1ccccn1)Nc1ccc2c(c1)C(=O)c1ccccc1C2=O	-54.1%	-8.5%	?	10.4%	1.9%
Cc1ccc(C)c(CSc2nc3ccncc3n2CC(=O)Nc2ccc(C)c(C)c2)c1	-27.0%	-9.1%	?	-15.4%	-1.9%
CC(C)CCn1c(SCc2c(F)cccc2Cl)nc2ccsc2c1=O	nt	9.3%	7.9%	-3.7%	nt
